# Bioassay records: PubChem BioAssay, several laboratories
# PP1 inh: PP1-alpha phosphatase inhibitors, primary screen, counter-screen for PP5 inhibitor project, biochemical, fluorescence, OMFP substrate, single point; 320,000 compounds, 0.9% hits; inhibition, % at 6.7 µM; purified PP1alpha;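 active = inhibition above the mean inhibition of all tested compounds plus 3 SD, computed separately for each screening campaign, cut at about 15% in these data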
# Beta cell apopt: inhibitors of cytokine-induced beta cell apoptosis, primary screen, luminescence. 300,000 compounds, 0.8% hits. INS-1E cytokine-induced death, ATP luminescence, 48 h; percent of positive-control rescue, neutral wells zero. protection from apoptosis, % (concentration not given with the values);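 active = Every replicate reaches about 75%, or at least half do and their mean reaches it too, limit read from the data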;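 also: higher means more ATP so stronger rescue from cytokine killing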
# PP5 primary: PP5 phosphatase inhibitors, primary screen, biochemical, fluorescence; purified PP5c, OMFP substrate fluorescence; inhibition, % at 6.7 µM; 320,000 compounds, 0.18% hits; AID 1987, 2009;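 active = inhibition above the campaign's mean inhibition across all tested compounds plus 3 SD, cut at about 9.5% in these data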
# Target sequence (P53041 whole entry, looked up): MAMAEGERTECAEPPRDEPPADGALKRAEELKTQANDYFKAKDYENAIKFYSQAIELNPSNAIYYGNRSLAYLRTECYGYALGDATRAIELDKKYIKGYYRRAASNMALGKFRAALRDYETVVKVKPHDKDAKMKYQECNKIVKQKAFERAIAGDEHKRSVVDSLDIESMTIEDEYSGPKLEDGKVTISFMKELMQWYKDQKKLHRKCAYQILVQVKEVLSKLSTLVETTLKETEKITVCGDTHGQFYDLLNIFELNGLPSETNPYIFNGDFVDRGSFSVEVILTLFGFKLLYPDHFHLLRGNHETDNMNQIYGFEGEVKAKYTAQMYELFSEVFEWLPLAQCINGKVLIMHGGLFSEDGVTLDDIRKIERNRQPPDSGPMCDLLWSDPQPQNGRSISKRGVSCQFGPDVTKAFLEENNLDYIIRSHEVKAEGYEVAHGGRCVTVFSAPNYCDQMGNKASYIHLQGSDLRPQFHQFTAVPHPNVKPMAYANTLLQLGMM
# CSC inhib: cancer stem cell viability inhibitors, primary screen, luminescence; cancer stem cell-like cells viability; inhibition, % at 7.5 µM; 300,000 compounds, 1.1% hits; in the data active = inhibition above about 75%; tested in HMLE shEcad cells
# Mdm2-MdmX inh: inhibitors of human Mdm2-MdmX association, primary screen, cell-based, luminescence, split luciferase, SaOS-2, uHTS. SaOS-2 split-luciferase Mdm2/MdmX complementation. 330,000 compounds, 3% hits. AID 485346, 2010. inhibition, % at 8 µM;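 active = inhibition of at least 50% at 8 µM in the primary screen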
# Calb FLC: C. albicans growth inhibition with fluconazole, primary screen, CaCi-2 strain, Alamar Blue fluorescence; C. albicans CaCi-2 (fluconazole-resistant clinical isolate) + fluconazole, 48 h; growth inhibition, % (test concentration not listed); 300,000 compounds, 0.57% hits; AID 1979, 2009;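 active = growth inhibition above about 58% in most replicates, limit read from the data, passing the limit was not always enough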;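 also: all wells also contain fluconazole at 8 µg/ml as a sub-toxic cotreatment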
# Mdm2 MdmX conf: Mdm2-MdmX complex disruptors, retested hits, confirmation, luminescence, single concentration. shares compounds with Mdm2-MdmX inh. Mdm2-MdmX binding, luminescent assay. inhibition, % at 8 µM. 10,000 compounds, 55% hits. AID 489028, 2010; in the data active = inhibition above about 40%
# Full FLuc ctr: full-length luciferase signal inhibition, confirmation, counter-screen for Mdm2/MdmX interaction inhibitor project, cell-based, single concentration, SaOS-2. shares compounds with Mdm2-MdmX inh. SaOS-2 full-length luciferase counterscreen, luminescence. inhibition, % at 8 µM. 6,200 compounds, 77% hits;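 active = mean inhibition at 8 µM reaching about 37%, which flags the compound as non-specific, limit read from the data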;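 also: p53-null SaOS-2 cells with luciferase driven by a doxycycline-inducible promoter; compound on cells about two nights before reading with doxycycline added after day one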
# Hits are given with their value; 0 = inactive; - = no result shown. In the library only some 4.9% were active in any assay of this set; here they are far more common.
SMILES,PP1 inh,Beta cell apopt,PP5 primary,CSC inhib,Mdm2-MdmX inh,Calb FLC,Mdm2 MdmX conf,Full FLuc ctr
O=C(NC(Cc1c[nH]c2ccccc12)C(=O)Nc1ccc(OC(F)(F)F)cc1)c1cccs1 (stereo not drawn),0,0,0,0,93,0,94,0
COc1cccc2c1C(=O)c1c(O)c3c(c(O)c1C2=O)C[C@@](O)(C(=O)CO)C[C@@H]3O[C@H]1C[C@H](N)[C@H](O)[C@H](C)O1,0,0,0,0,99,-,99,0
CCOc1ccc(-n2c(SCC(=O)Nc3nccs3)nc3c(c2=O)SCC3)cc1,0,0,0,0,59,0,0,-
Cc1ccc(S(C)(=O)=O)cc1C(=O)N1CC(C(N)=O)Oc2ccccc21 (stereo not drawn),0,0,0,0,0,0,-,-
CCCCCCSc1ccc([C@@H]2[C@@H]3C(=O)N(CC)C(=O)[C@@H]3[C@]3(C(=O)OC)CCCCN23)cc1,-,0,-,0,52,-,0,-
O=C(CCN1C(=O)/C(=C/c2ccc(F)cc2)SC1=S)N[C@@H](CO)Cc1ccccc1,0,0,0,0,82,-,61,37
Cc1ccc(-c2[nH]ncc2/C=N/n2c(COc3ccccc3)nc3ccccc3c2=O)cc1,0,0,0,0,82,0,46,56
O=C1OC(Nc2ccc3c(c2)OCO3)c2ccccc21 (stereo not drawn),0,0,0,0,70,0,41,55
O=C(COC(=O)c1ccc(F)cc1F)Nc1cccnc1Cl,0,0,0,-,0,-,-,-
COc1cc(/C=N/NC(=O)Cn2cnc3ccccc3c2=O)ccc1O,0,0,0,0,0,0,-,-
CCCC12C(=O)C(C)(C(c3ccccc3)=C1c1ccccc1)C1C(=O)N(c3ccc(C)cc3)C(=O)C12 (stereo not drawn),0,105.0,0,0,79.9,0,80.3,69.2
CCN1C(=O)[C@@H]2C(C(=O)c3cnccn3)=NN[C@@H]2C1=O,0,0,0,0,0,0,-,-
CN1c2ccsc2C(O)=C(C(=S)Nc2ccc(F)c(Cl)c2)S1(=O)=O,0,-,0,0,0,0,-,-
CC(=O)N[C@@H](Cc1c[nH]c2ccccc12)C(=O)NC1CC1,0,0,0,0,0,0,-,-
Cn1cnnc1SCC(C)(C)NS(=O)(=O)c1ccc(Cl)cc1,0,0,0,0,0,0,-,-
C/C(=N\Nc1cc(C)nc(-c2ccccc2O)n1)c1ccccc1,0,-,0,0,0,0,-,-
NC(=O)[C@@H]1CC2(CC(c3cccc(NC(=O)CC(c4ccccc4)c4ccccc4)c3)=NO2)CN1C(=O)c1ccc(Cl)cc1 (stereo partly drawn),0,0,0,0,52,0,0,-
CN1C(=O)c2cccc3c(S(=O)(=O)Nc4ccccn4)ccc1c23,0,0,0,0,56,0,41,79
CCn1cc(C(=O)NCCCN2CC(C)CC(C)C2)c(=O)c2cc(S(=O)(=O)N(C)C3CCCCC3)ccc21 (stereo not drawn),0,0,0,0,51.7,0,0,60.1
Cc1ccc(-n2nc(C)c3c(C)c(CCC(=O)NCC4CCCO4)c(=O)n(C)c32)cc1 (stereo not drawn),0,0,0,0,0,0,-,-
Cc1cc(NS(=O)(=O)c2ccc(NC(=S)Nc3ccc(Cl)cc3C)cc2)no1,0,0,0,0,0,0,-,-
Cc1ccc(S(=O)(=O)c2nc(S(=O)(=O)c3ccccc3)sc2N2CCN(C)CC2)cc1,0,-,0,-,61,0,47,0
O=C(CNC(=O)Cc1ccccc1)NCc1cccc(C(F)(F)F)c1,0,0,0,-,0,0,-,-
Cc1nnnn1/C(=C\c1ccccc1)C(=O)OCC(=O)NC1CCCCC1,0,0,0,0,62,0,45,45
